In the supplement of paper PMC8975748:
Structures can show the parent of a compound that is named as a salt. ± gives the standard deviation of the averaged measurements.

What was measured:
[1] = tested on: Saccharomyces cerevisiae BY4741 SeMeCo community; assay: mean cell size (pixel area) (pixels); higher = larger cells; conditions: 10 µM; 24 h; SM minimal medium
Outline: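 Yeast cells were fixed with paraformaldehyde, imaged by automated confocal microscopy and analysed in Harmony to obtain mean cell pixel area per well. They came from a four-plasmid fluorescent Saccharomyces cerevisiae BY4741 community, each plasmid complementing one auxotrophy and carrying a fluorescent marker. Before imaging, 70 µl of culture at OD600 = 0.3 was incubated for 24 h in SM medium in 384-well plates predosed acoustically with drug (final 10 µM). Values are means of 3 replicates. Same SeMeCo high-content imaging drug screen: Selleck FDA-approved drugs at 10 µM, 24 h in SM medium, 384-well plates, 3 replicates.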

[2] = tested on: Saccharomyces cerevisiae BY4741 SeMeCo community; assay: z-score of prototroph abundance vs DMSO median; higher = larger share of this subpopulation than in DMSO controls; conditions: 10 µM; 24 h; SM minimal medium; subpopulation (auxotrophy): Prototroph
Outline: (§1)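 Four plasmids, each restoring a single auxotrophy and encoding a distinct fluorescent protein, were carried by a Saccharomyces cerevisiae BY4741 community. After overnight growth to OD600 1.0 and dilution to 0.3, 70 µl per well was grown for 24 h in minimal SM medium on 384-well plates acoustically predosed with library drugs at 10 µM final. Following paraformaldehyde fixation, automated confocal microscopy was used, with single-auxotroph fluorescent strains defining thresholds and autofluorescence correction. Subpopulation abundance was then scored as a z-score against the vehicle-well median.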

[3] = tested on: Saccharomyces cerevisiae BY4741 SeMeCo community; assay: z-score of subpopulation abundance vs DMSO median, subpopulation auxotrophic for M; higher = larger share of this subpopulation than in DMSO controls; conditions: 10 µM; 24 h; SM minimal medium; subpopulation (auxotrophy): M
Outline: as §1

[4] = tested on: Saccharomyces cerevisiae BY4741 SeMeCo community; assay: z-score of subpopulation abundance vs DMSO median, subpopulation auxotrophic for L; higher = larger share of this subpopulation than in DMSO controls; conditions: 10 µM; 24 h; SM minimal medium; subpopulation (auxotrophy): L
Outline: as §1

[5] = tested on: Saccharomyces cerevisiae BY4741 SeMeCo community; assay: z-score of subpopulation abundance vs DMSO median, subpopulation auxotrophic for U; higher = larger share of this subpopulation than in DMSO controls; conditions: 10 µM; 24 h; SM minimal medium; subpopulation (auxotrophy): U
Outline: as §1

[6] = tested on: Saccharomyces cerevisiae BY4741 SeMeCo community; assay: z-score of subpopulation abundance vs DMSO median, subpopulation auxotrophic for H; higher = larger share of this subpopulation than in DMSO controls; conditions: 10 µM; 24 h; SM minimal medium; subpopulation (auxotrophy): H
Outline: as §1

[7] = tested on: Saccharomyces cerevisiae BY4741 SeMeCo community; assay: z-score of subpopulation abundance vs DMSO median, subpopulation auxotrophic for LU; higher = larger share of this subpopulation than in DMSO controls; conditions: 10 µM; 24 h; SM minimal medium; subpopulation (auxotrophy): LU
Outline: as §1

[8] = tested on: Saccharomyces cerevisiae BY4741 SeMeCo community; assay: z-score of subpopulation abundance vs DMSO median, subpopulation auxotrophic for LM; higher = larger share of this subpopulation than in DMSO controls; conditions: 10 µM; 24 h; SM minimal medium; subpopulation (auxotrophy): LM
Outline: as §1

[9] = tested on: Saccharomyces cerevisiae BY4741 SeMeCo community; assay: z-score of subpopulation abundance vs DMSO median, subpopulation auxotrophic for HM; higher = larger share of this subpopulation than in DMSO controls; conditions: 10 µM; 24 h; SM minimal medium; subpopulation (auxotrophy): HM
Outline: as §1

[10] = tested on: Saccharomyces cerevisiae BY4741 SeMeCo community; assay: z-score of subpopulation abundance vs DMSO median, subpopulation auxotrophic for HU; higher = larger share of this subpopulation than in DMSO controls; conditions: 10 µM; 24 h; SM minimal medium; subpopulation (auxotrophy): HU
Outline: as §1

[11] = tested on: Saccharomyces cerevisiae BY4741 SeMeCo community; assay: z-score of subpopulation abundance vs DMSO median, subpopulation auxotrophic for UM; higher = larger share of this subpopulation than in DMSO controls; conditions: 10 µM; 24 h; SM minimal medium; subpopulation (auxotrophy): UM
Outline: as §1

[12] = tested on: Saccharomyces cerevisiae BY4741 SeMeCo community; assay: z-score of subpopulation abundance vs DMSO median, subpopulation auxotrophic for HL; higher = larger share of this subpopulation than in DMSO controls; conditions: 10 µM; 24 h; SM minimal medium; subpopulation (auxotrophy): HL
Outline: as §1

[13] = tested on: Saccharomyces cerevisiae BY4741 SeMeCo community; assay: z-score of subpopulation abundance vs DMSO median, subpopulation auxotrophic for HLU; higher = larger share of this subpopulation than in DMSO controls; conditions: 10 µM; 24 h; SM minimal medium; subpopulation (auxotrophy): HLU
Outline: as §1

[14] = tested on: Saccharomyces cerevisiae BY4741 SeMeCo community; assay: z-score of subpopulation abundance vs DMSO median, subpopulation auxotrophic for HLM; higher = larger share of this subpopulation than in DMSO controls; conditions: 10 µM; 24 h; SM minimal medium; subpopulation (auxotrophy): HLM
Outline: as §1

[15] = tested on: Saccharomyces cerevisiae BY4741 SeMeCo community; assay: z-score of subpopulation abundance vs DMSO median, subpopulation auxotrophic for HUM; higher = larger share of this subpopulation than in DMSO controls; conditions: 10 µM; 24 h; SM minimal medium; subpopulation (auxotrophy): HUM
Outline: as §1

[16] = tested on: Saccharomyces cerevisiae BY4741 SeMeCo community; assay: z-score of subpopulation abundance vs DMSO median, subpopulation auxotrophic for LUM; higher = larger share of this subpopulation than in DMSO controls; conditions: 10 µM; 24 h; SM minimal medium; subpopulation (auxotrophy): LUM
Outline: as §1

[17] = tested on: Saccharomyces cerevisiae BY4741 SeMeCo community; assay: z-score of subpopulation abundance vs DMSO median, subpopulation auxotrophic for HLUM; higher = larger share of this subpopulation than in DMSO controls; conditions: 10 µM; 24 h; SM minimal medium; subpopulation (auxotrophy): HLUM
Outline: as §1

Row | SMILES | mean cell size [1] | z-score of prototroph abundance [2] | z-score of subpopulation abundance [3] | z-score of subpopulation abundance [4] | z-score of subpopulation abundance [5] | z-score of subpopulation abundance [6] | z-score of subpopulation abundance [7] | z-score of subpopulation abundance [8] | z-score of subpopulation abundance [9] | z-score of subpopulation abundance [10] | z-score of subpopulation abundance [11] | z-score of subpopulation abundance [12] | z-score of subpopulation abundance [13] | z-score of subpopulation abundance [14] | z-score of subpopulation abundance [15] | z-score of subpopulation abundance [16] | z-score of subpopulation abundance [17]
1 | c1ccc(C2CN3CCSC3=N2)cc1 (stereo not drawn) [Tetramisole HCl] | 11.9 ± 0.12 | 0.24 | -0.44 | 0.54 | -0.11 | -0.14 | -0.21 | 0.13 | -0.54 | 0.01 | 0.02 | 0.08 | 0.35 | -0.45 | -0.09 | 0.46 | –
2 | CCCc1nn(C)c2c(=O)[nH]c(-c3cc(S(=O)(=O)N4CCN(C)CC4)ccc3OCC)nc12 [Sildenafil Mesylate] | 12.2 ± 0.17 | -0.95 | -0.91 | 0.21 | 1.64 | -0.01 | 0.91 | -0.29 | -0.05 | 1.74 | 0.21 | -0.5 | 0.05 | -0.78 | 1.55 | 0.38 | –
3 | C[C@]12CC[C@@H]3c4ccc(OS(=O)(=O)O)cc4CC[C@H]3[C@@H]1CCC2=O [Estropipate] | 12.21 ± 0.12 | 0.59 | 0.08 | -0.9 | -0.01 | -0.96 | -0.6 | -0.33 | -0.81 | -0.17 | – | – | -0.73 | -0.64 | -0.32 | -0.11 | –
4 | Nc1ccc(S(=O)(=O)Nc2ccnn2-c2ccccc2)cc1 [Sulfaphenazole] | 12.54 ± 0.079 | 0.15 | 0.25 | 0.58 | 0.18 | -0.07 | -0.02 | -0.2 | -0.42 | – | 0 | -0.02 | -0.27 | -0.29 | -0.72 | -0.28 | 0.07
5 | CC1(C)S[C@@H]2[C@H](NC(=O)[C@H](N)c3ccccc3)C(=O)N2[C@H]1C(=O)O [Ampicillin Trihydrate] | 12.4 ± 0.33 | 0.28 | -0.37 | 0.35 | -0.13 | 0.41 | -0.05 | 0.29 | -0.06 | – | -0.18 | -0.3 | -0.22 | 0.52 | 0.13 | – | -0.25
6 | NC[C@H]1O[C@H](O[C@H]2[C@H](O)[C@@H](O[C@H]3O[C@H](CO)[C@@H](O)[C@H](N)[C@H]3O)[C@H](N)C[C@@H]2N)[C@H](O)[C@@H](O)[C@@H]1O [Kanamycin sulfate] | 11.9 ± 0.26 | -0.43 | 0.84 | 1.91 | -0.55 | 1.26 | -0.08 | 1.55 | 1.34 | -0.5 | -0.15 | 1.08 | 0.63 | -0.02 | 0.21 | 0.52 | –
7 | CN(C)C(=O)COC(=O)Cc1ccc(OC(=O)c2ccc(NC(=N)N)cc2)cc1 [Camostat Mesilate] | 12.5 ± 0.12 | 0.66 | -0.25 | 0.34 | -0.37 | 0.16 | -0.08 | -0.5 | -0.32 | -0.36 | – | -0.35 | -0.87 | -0.36 | -0.25 | -0.84 | –
8 | Cc1ncc([N+](=O)[O-])n1CC(C)O (stereo not drawn) [Secnidazole] | 12.4 ± 0.14 | -0.48 | -0.32 | -0.91 | 1.82 | -0.22 | 0.55 | -0.67 | -0.21 | 0.82 | 0.75 | – | 0.35 | -0.55 | 0.55 | -0.06 | –
9 | O=C(O)c1cc(-c2ccc(F)cc2F)ccc1O [Diflunisal] | 13.1 ± 0.14 | 3.54 | -2.15 | 0.56 | -2.37 | -1.33 | -1.6 | -1.23 | -1.55 | – | -3.18 | – | -0.75 | -0.45 | -2.64 | -1.08 | -0.39
10 | CC1CCc2c(N3CCC(O)CC3)c(F)cc3c(=O)c(C(=O)O)cn1c23 (stereo not drawn) [Nadifloxacin] | 12.6 ± 0.13 | -0.14 | 0.33 | 0.77 | 0.05 | -0.1 | 0.62 | 0.06 | 0 | – | -0.28 | – | -0.45 | 0.15 | -0.22 | 0.27 | 0.26
11 | O=C(Nc1ccc(Oc2ccc(Cl)cc2)c(Cl)c1)c1cc(I)cc(I)c1O [Rafoxanide] | 12.2 ± 0.19 | 0.24 | -0.29 | 1.02 | -1.44 | – | -0.7 | 0.2 | 0.8 | – | -0.89 | 1.29 | -0.3 | 0.01 | 0.54 | -0.08 | 0.01
12 | Cc1cc(O)c(C(=O)N[C@@H](C(=O)N[C@@H]2C(=O)N3C(C(=O)O)=C(CSc4nnnn4C)CS[C@H]23)c2ccc(O)cc2)cn1 [Cefpiramide sodium] | 12.3 ± 0.13 | -0.28 | 0.99 | -0.92 | 0.61 | -0.05 | -0.12 | -0.42 | – | 0.5 | – | 0.18 | 0.16 | -0.6 | -0.35 | – | -0.55
13 | CCOc1cc(NC(C)=O)ccc1C(=O)OC [Ethopabate] | 12.6 ± 0.26 | -0.33 | 0.39 | 0.35 | -0.35 | -0.59 | 1.2 | 0.15 | -0.11 | – | 0.48 | 0.25 | -0.1 | 0.97 | -0.22 | – | –
14 | C=C[C@H]1CN2CC[C@H]1C[C@@H]2[C@@H](O)c1ccnc2ccc(OC)cc12 [Quinidine sulfate] | 12.4 ± 0.13 | -1.18 | 1.1 | 2.41 | -1.29 | – | 0.61 | 2.28 | – | -0.47 | – | – | 1.39 | 1.12 | 0.61 | – | 2.36
